In the library only some 27% were active in any assay of this set; here they are far more common.
CYP2C9 activ: increases human cytochrome P450 2C9 activity | P11712 | recombinant CYP2C9, luciferin-H conversion, luminescence; stronger effect = higher value; factor 1 = untreated enzyme, 0 = blocked | activation factor at 5 µM | hit rate 1.4% among 96,000 | AID 1024;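 active = activation factor of 2 or more for CYP2C9 at a 5 µM dose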;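 note: 0 = sulfaphenazole-blocked wells and 1 = vehicle-only wells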
CYP2C9 inh: human CYP2C9 inhibition; inhibition, % at 5 µM; hit rate 20% among 96,000; CYP2C9 Supersomes, luciferin-H conversion, luminescence;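 active = blocking of liver enzyme CYP2C9 beyond about 50% at 5 µM, limit read from the data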
Cav32 inh: blocks human Cav3.2 T-type calcium channel; B-score at 10 µM; Cav3.2-expressing cells, Fluo-4 calcium fluorescence FDSS; stronger effect = lower value; O95180; hit rate 4% among 100,000;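 active = single-dose well whose peak fluorescence ratio is a statistical outlier from its plate by either plate-standardised score or position-corrected B-score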
CYP2C19 inhib: human CYP2C19 inhibition | AID 778 | CYP2C19 Supersomes, luciferin-H EGE luminescence, 30 min | inhibition, % at 5 µM | hit rate 21% among 96,000;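 active = CYP2C19 inhibition above a set limit at 5 µM in the primary screen, cut at about 50% in these data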;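 note: plate controls were negative control wells for no effect and 2.5 mM tranylcypromine positive control for full effect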
Target sequence (P33261 whole entry, looked up): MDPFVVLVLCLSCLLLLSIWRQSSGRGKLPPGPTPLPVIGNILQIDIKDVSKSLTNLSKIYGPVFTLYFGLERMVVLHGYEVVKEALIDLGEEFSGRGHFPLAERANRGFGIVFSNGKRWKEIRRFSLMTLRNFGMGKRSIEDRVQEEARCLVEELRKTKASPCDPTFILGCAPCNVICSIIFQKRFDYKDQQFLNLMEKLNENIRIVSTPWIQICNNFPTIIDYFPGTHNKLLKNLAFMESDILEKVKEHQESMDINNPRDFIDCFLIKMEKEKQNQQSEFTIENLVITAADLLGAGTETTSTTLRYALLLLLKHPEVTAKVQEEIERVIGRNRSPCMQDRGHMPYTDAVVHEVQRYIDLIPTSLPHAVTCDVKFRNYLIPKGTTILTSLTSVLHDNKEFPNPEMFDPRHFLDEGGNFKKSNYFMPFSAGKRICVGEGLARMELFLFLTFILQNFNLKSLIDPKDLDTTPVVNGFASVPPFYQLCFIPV
CYP2C19 act: cytochrome P450 2C19 (human) activation; 96,000 tested, under 10 active; recombinant CYP2C19, luciferin-H EGE luminescence; stronger effect = higher value; 0 = fully inhibited enzyme, 1 = untreated enzyme; P33261; activation factor at 5 µM; AID 1025;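 active = activation factor of at least 2 at 5 µM in the primary screen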;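 note: 0 = wells with 2.5 mM tranylcypromine and 1 = vehicle-only wells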
An asterisk follows results filed as active; · = no result given.

SMILES | CYP2C9 activ | CYP2C9 inh | Cav32 inh | CYP2C19 inhib | CYP2C19 act
O=C1CC(NC23CC4CC(CC(C4)C2)C3)C(=O)N1c1ccc2c(c1)OCO2 (centres undefined) | 1 | 2 | 1.5 | 7 | 0.9
Cc1cc(/C=C(\C#N)C(=O)NCc2cccs2)c(C)n1-c1ccc([N+](=O)[O-])cc1 | · | · | 0.57 | · | ·
Cc1c(/C=C2\SC(=O)N(CC(=O)Nc3ccc4c(c3)OCO4)C2=O)c2ccccc2n1C | 1.1 | -8 | -0.49 | 29 | 0.7
O=C(COc1cc(Cl)ccc1Cl)Nc1nnc(CC(=O)N2CCOCC2)s1 | 0.8 | 20 | -0.092 | -6 | 1.1
COc1cc(NC(=O)c2cccs2)ccc1NC(=O)c1ccco1 | 0.3 | 74* | 0.85 | 25 | 0.8
O=S(=O)(Nc1cccc2cccnc12)c1ccc(S(=O)(=O)N2CCCC2)cc1 | 0.7 | 30 | -1.4 | 45 | 0.5
Cc1ccc(C2=CC(c3ccc(N(C)C)cc3)n3nnnc3N2)cc1 (centres undefined) | 0.3 | 65* | · | 78* | 0.2
CCOC(=O)c1ccc(NC(=O)CSc2nnc(CNc3ccc(C)cc3)n2C)cc1 | · | · | -0.96 | · | ·
O=C(N/N=C\c1ccc(COc2ccc([N+](=O)[O-])cc2)o1)c1ccc(Cl)cc1 | 0.5 | 49 | 0.038 | -15 | 1.2
O=C(Nc1ccccc1)c1ccc(F)c(S(=O)(=O)N2CCOCC2)c1 | 0.4 | 56* | · | 57* | 0.4
CCOc1ccc(OCCSc2nnnn2-c2ccccc2)cc1 | 0.5 | 50* | -2.6 | 31 | 0.7
Cc1nc(C)c(-c2csc(NCc3ccccc3)n2)s1 | 0.8 | 17 | -1.1 | 83* | 0.2
COc1cc(C2Nc3cc(Cl)c(S(N)(=O)=O)cc3S(=O)(=O)N2)ccc1OCc1ccccc1 (centres undefined) | 0.3 | 70* | -1.1 | 66* | 0.3
O=C(CCS(=O)(=O)Cc1ccccc1)Nc1nc2c(s1)CCCC2 | 0.8 | 20 | -0.44 | 15 | 0.8
COC(=O)c1cccc(-n2nnnc2SCC(=O)Nc2nc3c(s2)CCCC3)c1 | 0.7 | 29 | -4.8* | 53* | 0.5
O=C(OCCN=C1NS(=O)(=O)c2ccccc21)c1ccccc1 | 0.1 | 85* | -0.47 | 44 | 0.6
CC(=O)C1=C(O)C(=O)N(CCN2CCOCC2)C1c1ccccc1 (centres undefined) | 0.8 | 15 | 0.19 | -3 | 1
CCOc1ccc(N(C)S(=O)(=O)c2ccc3[nH]cc(C(=O)NCC4CCCO4)c(=O)c3c2)cc1 (centres undefined) | 0.3 | 74* | 0.19 | 24 | 0.8
COc1ccc(Cl)cc1NC(=O)CC(C)c1ccccc1 (centres undefined) | 4* | -296 | -7.6* | 85* | 0.2
COc1cc(C(O)P(=O)(OCC(C)C)OCC(C)C)cc(OC)c1OC (centres undefined) | 0.9 | 13 | · | 23 | 0.8
Cc1cc(Br)ccc1NC(=O)CN1C(=O)CCC1=O | 0.8 | 17 | 0.084 | 12 | 0.9
O=C(Nc1ccc(S(=O)(=O)C(F)F)cc1)c1cccc(S(=O)(=O)N2CCOCC2)c1 | 0.8 | 16 | -0.6 | -5 | 1.1
CCC(C)NC(=O)CNS(=O)(=O)c1ccc(C)cc1 (centres undefined) | · | · | 0.2 | · | ·
O=c1cc(N2CCN(c3ccccc3)CC2)[nH]c(=O)n1Cc1ccc(F)cc1 | 0.8 | 20 | -6.1* | 1 | 1
Cn1cc(C(=O)c2cccc(Cl)c2Cl)cc1C(=O)O | 1.1 | -8 | 1.2 | -9 | 1.1
SMILES | CYP2C9 activ | CYP2C9 inh | Cav32 inh | CYP2C19 inhib | CYP2C19 act
O=C(O)CSCC(=O)Nc1ccc(S(=O)(=O)N2CCCCC2)cc1 | 0.8 | 16 | -0.79 | 2 | 1
COc1ccc(OC)c(NC(=O)c2ccc(-n3cccn3)nc2)c1 | 1.3 | -25 | -0.74 | 3 | 1
CCOC(=O)N1N=C(c2ccc(C)cc2)CC1(O)C(F)(F)F (centres undefined) | 0.5 | 48 | 1.9 | 59* | 0.4
CC(CCO)Nc1nc2c(c(=O)n(C)c(=O)n2C)n1Cc1cccc(Br)c1 (centres undefined) | 0.5 | 49 | 0.2 | 60* | 0.4
Cc1nn(-c2ccc(Cl)cc2)c(N)c1C(O)(CSc1nccn1C)C(F)(F)F (centres undefined) | 0.1 | 87* | -0.66 | 75* | 0.3
CCN(CC)S(=O)(=O)c1cccc(S(=O)(=O)N2CCCCC2)c1 | 0.5 | 53* | -0.014 | 46 | 0.5
O=C(NCC(c1cccs1)N1CCOCC1)c1cc2ccccc2o1 (centres undefined) | 0.3 | 74* | -0.36 | 75* | 0.3
Cc1ccc(NN2C(=O)C=C(c3ccc(Cl)cc3)C2=O)cc1 | 0.4 | 56* | 0.64 | -5 | 1
c1ccc(Cn2nnnc2C(c2cccs2)N2CCCCCC2)cc1 (centres undefined) | · | · | -2.6 | · | ·
O=C(Cn1c(=O)oc2ccccc21)NC(=O)NCc1ccco1 | 0.7 | 29 | 0.3 | 65* | 0.3
CCOC(=O)COc1ccc(S(=O)(=O)NCc2ccco2)cc1 | 0.6 | 42 | 0.093 | 73* | 0.3
CCOC(=O)C1=C(c2ccccc2)NC(SC)=C(C#N)C1c1ccco1 (centres undefined) | 0.2 | 78* | -1.8 | 45 | 0.6
Clc1ccc(OCCCc2nc(-c3cccnc3)no2)c(Cl)c1 | 0.7 | 30 | -3.7 | 11 | 0.9
CSc1nc2ccccc2n1Cc1c(Cl)cccc1Cl | 0.4 | 56* | -3.7 | 52* | 0.5
C=CC[C@@H]1C=C(C)C[C@H](C)C[C@H](OC)[C@H]2O[C@@](O)(C(=O)C(=O)N3CCCC[C@H]3C(=O)O[C@H](/C(C)=C/[C@@H]3CC[C@@H](O)[C@H](OC)C3)[C@H](C)[C@@H](O)CC1=O)[C@H](C)C[C@@H]2OC | · | · | -4.1 | · | ·
COc1ccc(CNC(=O)COC(=O)c2c(-c3c(F)cccc3Cl)noc2C)cc1OC | 0.4 | 56* | -1 | 97* | 0
O=C(CN(Cc1ccco1)C(=O)CNS(=O)(=O)c1ccc(Cl)cc1)NCc1ccc(F)cc1 | · | · | -3.2 | · | ·
CCOc1ccccc1-n1c(COc2ccccc2)nnc1SCC(N)=O | 1 | 4 | 1.2 | 38 | 0.6
O=C(COc1ccc(S(=O)(=O)N2CCc3ccccc32)cc1Cl)NCc1ccccn1 | 0.1 | 94* | -1.8 | 94* | 0.1
Cn1c(=O)oc2cc(S(=O)(=O)N3CCCC(C(=O)Nc4ccccn4)C3)ccc21 (centres undefined) | 1 | -3 | 0.22 | 1 | 1
Cc1ccc(NC(=O)CSC2=C(C#N)C(c3ccc4c(c3)OCO4)C3=C(CCCC3=O)N2)c(C)c1 (centres undefined) | 0.1 | 93* | -2.1 | 88* | 0.1
CCOC(=O)Cn1nc(-c2ccc(Cl)cc2)cc1N | 0.7 | 25 | 1.3 | 74* | 0.3
CCN(CC)CCNC(=O)c1ccc(CS(=O)(=O)c2ccc(Br)cc2)o1 | · | · | 1.2 | · | ·
O=C1CNC(=O)N1Cc1ccc(Br)cc1 | 0.8 | 17 | -0.38 | 37 | 0.6
COc1ccccc1N1CCN(C(=O)C(=O)N/N=C/c2cccc(O)c2)CC1 | 0.8 | 17 | 1.3 | 14 | 0.9
O=C(c1ccccn1)N(Cc1ccco1)C1(C(=O)NC2CCCC2)CCCCC1 | 0.9 | 10 | -2.1 | -5 | 1.1
CCn1nc(C)c(C(=O)Nc2cc(Oc3ccc(Cl)cc3)cc([N+](=O)[O-])c2)c1C | 0.5 | 48 | -1.4 | 25 | 0.8
CN(C)CC(C)(C)CNS(=O)(=O)c1ccc(Cl)c(Cl)c1 | 0.5 | 50* | 0.74 | 83* | 0.2
